About 3,700 (0.93%) of roughly 400,000 compounds were called active. Another 3% or so got no clear call; they are omitted. The entries come from a sample that favours actives as a whole. Unmarked numbers belong to inactive results. Calls come from the whole dose curve; as a rule, active = well fitted inhibition curve with a large enough effect; inconclusive = small, poorly fitted or top-dose-only effect, or another doubt; inactive = no such curve, though single readings can be large or run the other way.
The compounds below were run against Vitamin D3 receptor (Homo sapiens) (UniProt P11473) (assay: Inhibitors of the vitamin D receptor (VDR): qHTS). Conditions: VDR-SRC2-3 peptide fluorescence polarization, 2 h; max response, negative = inhibition: active compounds read low.
Chain of Vitamin D3 receptor (Homo sapiens) (P11473 whole entry, looked up): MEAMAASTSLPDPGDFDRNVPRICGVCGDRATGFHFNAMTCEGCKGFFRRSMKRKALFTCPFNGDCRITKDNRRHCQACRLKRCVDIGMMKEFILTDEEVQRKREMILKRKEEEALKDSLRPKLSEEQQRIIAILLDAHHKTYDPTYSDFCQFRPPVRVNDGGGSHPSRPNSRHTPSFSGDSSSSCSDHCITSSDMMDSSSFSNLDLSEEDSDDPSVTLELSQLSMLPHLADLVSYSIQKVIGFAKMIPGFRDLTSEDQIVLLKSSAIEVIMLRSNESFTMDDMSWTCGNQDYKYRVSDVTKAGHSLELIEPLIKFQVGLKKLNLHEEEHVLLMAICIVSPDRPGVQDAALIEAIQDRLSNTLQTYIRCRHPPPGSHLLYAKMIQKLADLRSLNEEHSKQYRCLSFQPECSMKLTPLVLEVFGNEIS
Source text: The vitamin D receptor (VDR) is a ligand-activated transcription factor and is partially responsible for the regulation of the endocrine system. This includes the transcriptional regulation of genes involved in the production of the parathyroid hormone (PTH) and the regulation of the blood calcium level. High levels of PHT can cause hypercalcemia in the case of primary and tertiary hyperparathyroidism. The VDR-mediated gene regulation, activated by its ligand 1,25-dihydroxyvitamin D3 (1,25-(OH)2D3), is governed by the recruitment of coactivators. Our hypothesis is that small molecules, with the ability to inhibit the interaction between VDR and certain coactivators, are able to selectively modulate VDR-mediated transcription. Our long term objective is the application these VDR-coactivator inhibitors to study the role of VDR-coactivator binding for specific VDR regulated genes. Ultimately, these molecules can be developed into new treatments for hypercalcemic hyperparathyroidism. No small molecule or non-peptide inhibitors are known for the VDR-coactivator interaction.
In a collaboration between the University of Wisconsin, Milwaukee and the NIH Chemical Genomics Center (NCGC) a HTS-compatible enzymatic assay was developed. The assay uses fluorescence polarization as its read-out to measure the inhibition between VDR and coregulator peptide SRC2-3 exerted by small molecules. This assay was used to screen the NIH Molecular Libraries Small Molecule Repository (MLSMR).
NIH Chemical Genomics Center [NCGC]
NIH Molecular Libraries Probe Centers Network [MLPCN]
Assay Submitter (PI): Alexander Arnold, University of Wilwaukee
Both solutions are kept at 4 deg C and protected from light and dispensed using a Kalypsys dispenser. Then 23nl of compounds and controls are added with Kalypsys pintool. […] Plate is centrifuged at 1000 RPM for 15 seconds to remove any residual bubbles. The plate is then incubate at ambient room temperature for 2 hours.
Compound COc1cc(/C=N/O)cc(Br)c1OCc1cccc(Cl)c1 has a max response, negative = inhibition of 4.44%. Cc1ccc(-c2cc(C(=O)NC3CCN(Cc4ccccc4)CC3)c3ccccc3n2)cc1 gave a max response, negative = inhibition of -7.79%. With Cc1ccc(C(=O)Nc2ccc(OCc3cc(=O)n4c(C)csc4n3)cc2)cc1 the max response, negative = inhibition was -1.83%. With CCCCS(=O)(=O)c1oc(-c2cccs2)nc1S(=O)(=O)c1ccccc1 the Potency was 10 µM (active). COc1cc(C(=O)N(Cc2ccc(C(C)C)cc2)C2CCS(=O)(=O)C2)cc(OC)c1OC (configuration not stated) gave a max response, negative = inhibition of -4.09%. CCOc1cc(CNC(=O)c2sc3ncnc(N(C)C4CCCCC4)c3c2C)ccc1OC was tested, and the max response, negative = inhibition was 5.17%. Cc1ccc(-c2nnc3ccc(SCC(N)=O)nn23)cc1 gave a max response, negative = inhibition of -9.24%. For Cc1cc(-c2ccc(C)c(S(=O)(=O)N3c4ccccc4CC3C)c2)on1 (configuration not stated), the max response, negative = inhibition was 9.78%. Cc1ccc2nc(/C(C#N)=C/c3ccc(-c4ccc(C(=O)OC(C)C)cc4)o3)[nH]c2c1 showed a max response, negative = inhibition of -0.457%. For Cc1cc(C)cc(C(=O)NC2C(=O)N3C(C(=O)O)=C(CSc4nnc(C)s4)CSC23)c1 (configuration not stated), the Potency was 79.4 µM (active). Compound CN1CCN2c3ccccc3Cc3ccccc3[C@@H]2C1 has a max response, negative = inhibition of -7.22%. With CC(C)(C)OC(=O)C1=C(CO)CS[C@@H]2[C@H](NC(=O)Cc3ccccc3)C(=O)N12 the max response, negative = inhibition was -17.3%. For Cc1nc(-c2ccccc2)sc1C(=O)/C=C/c1ccccc1, the Potency was 79.4 µM (active). For COc1ccc(C2Nc3ccc(NC(=O)COC(C)=O)cc3C(=O)N2Cc2ccccc2)cc1COc1ccc(NC(C)=O)cc1 (configuration not stated), the max response, negative = inhibition was -2.53%. For CCN(CCCNC(=O)c1ccc2c(c1)NC(=O)CN2C)c1cccc(C)c1, the Potency was 79.4 µM (active). Compound CN1C(=O)CN2CCc3ccccc3C2c2cc(Cl)ccc21 (configuration not stated) has a max response, negative = inhibition of -10.7%. In the case of CCCCc1ccc(NC(=O)CN2C(=O)NC(Cc3ccccc3)C2=O)cc1 (configuration not stated), the max response, negative = inhibition is reported as 3.7%. c1ccc2c(CNn3cnnc3)cccc2c1 was tested, and the max response, negative = inhibition was -17.7%. Work on CCOC(=O)c1c(NC(=O)c2ccc(S(=O)(=O)N(CC)CC)cc2)sc2c1CCCCC2 yielded a max response, negative = inhibition of -15.3%. CN(C)c1cccc(C(=O)Nc2nc3ccc(S(=O)(=O)NC(C)(C)C)cc3s2)c1 was tested, and the max response, negative = inhibition was 8.63%. With COc1ccc(C(=O)CSc2c(C(C)C)cnc3c2c(=O)n(C)c(=O)n3C)cc1 the max response, negative = inhibition was -4.32%. For CCOC(=O)c1c(NC(=O)C2(C)Cc3ccccc3C(=O)O2)sc2c1CCCC2 (configuration not stated), the Potency was 79.4 µM (active). In the case of CCOC(=O)c1c(C)oc2nc(C)nc(N3CCN(c4ccc(OC)cc4)CC3)c12, the max response, negative = inhibition is reported as 5.63%. With CCOC(=O)Cc1csc(NC(=O)CSc2nc(C)cc(=O)[nH]2)n1 the Potency was 44.7 µM (active). Cc1ccc(-c2nnc3c4ccccc4c(C)nn23)cc1NC(=O)c1cccc(Br)c1 gave a max response, negative = inhibition of -6.72%. Cc1cc(C(=O)NNS(=O)(=O)c2ccccc2C(F)(F)F)nn1C(C)(C)C showed a max response, negative = inhibition of 3.25%. In the case of COc1cc(C(=O)NCc2ccncc2)cc(Br)c1OCc1ccccc1, the max response, negative = inhibition is reported as -8.88%. O=C(c1cccnc1)N(Cc1ccccc1)C(=O)c1cccnc1 gave a max response, negative = inhibition of -6.19%. In the case of CC(Sc1nnnn1C1CCCCC1)C(=O)O (configuration not stated), the Potency is reported as 79.4 µM (active). In the case of Cc1ccc2nc(NC(=O)c3nc(SCc4ccccc4F)ncc3Cl)sc2c1, the max response, negative = inhibition is reported as 1.04%. CCCCCCCC[C@@H](O)/C=C/C=C/C=C\[C@@H](O)CCCC(=O)O gave a max response, negative = inhibition of 10.9%. In the case of COc1ccc(N=C2C=CC(=O)O2)cc1, the Potency is reported as 79.4 µM (active). In the case of COc1cc(C(=S)N2CCOCC2)cc(OC)c1OC(=O)c1cc([N+](=O)[O-])cc([N+](=O)[O-])c1, the max response, negative = inhibition is reported as -18.9%. Clc1cccc(-c2nc3nc4ccccc4nc3n2Cc2ccco2)c1 gave a max response, negative = inhibition of 4.83%. O=c1ccc2c(-c3ccccc3S(=O)(=O)O)c3ccc(O)c(O)c3oc-2c1O was tested, and the Potency was 35.5 µM (active). Work on COc1ccc(C(=O)NC(C)CCc2ccccc2)c(OC)c1 (configuration not stated) yielded a max response, negative = inhibition of -15.7%. Cc1cccc(OP(=O)(Nc2c(C)n(C)n(-c3ccccc3)c2=O)Oc2cccc(C)c2)c1 showed a max response, negative = inhibition of 10.3%. Compound Cc1csc(-c2coc3cc(O[C@@H]4O[C@H](CO)[C@@H](O)[C@@H](O)[C@H]4O)ccc3c2=O)n1 has a max response, negative = inhibition of 9.43%. With Oc1c(C(c2ccccn2)N2CCOCC2)ccc2cccnc12 (configuration not stated) the Potency was 17.8 µM (active). With CCc1ccccc1NC(=O)Cn1c(=O)n(CC2CCC(C(=O)NCCc3ccccc3)CC2)c(=O)c2ccccc21 (configuration not stated) the max response, negative = inhibition was -18.5%. Cc1ccc(-c2nc(=N)sn2Cc2ccccc2)cc1 was tested, and the Potency was 17.8 µM (active). Compound COc1ccccc1CNC(=O)Cn1nc(C)c2nn(-c3ccc(Cl)cc3)c(C)c2c1=O has a max response, negative = inhibition of 3.2%. Cc1ccc(NC(=S)NCCc2ccc(Cl)cc2)c(C)c1 gave a max response, negative = inhibition of 2.39%. O=C(Cc1ccccc1)Nc1sc2c(c1C(=O)Nc1ccc(Br)cc1)CCC2 gave a max response, negative = inhibition of 1.17%. In the case of Cc1cc(C(=O)CCl)c(C)n1CC1COc2ccccc2O1 (configuration not stated), the Potency is reported as 89.1 µM (active). Cn1cc(-c2nc3cnc(N4CCNCC4)nc3n(CCC#N)c2=O)c2ccccc21 gave a max response, negative = inhibition of -5.94%. With Cc1ccc(-c2cc(-c3coc4ccccc4c3=O)c3c(n2)-c2cc(Cl)ccc2OC3)cc1 the max response, negative = inhibition was 2.47%. With CC(C)(C)c1ccc(C(=O)Nc2ccc3c(c2)CCCN3C(=O)c2cccs2)cc1 the max response, negative = inhibition was -1.02%. With CCOC(=O)c1cc(NC(=O)c2ccc(F)cc2)c(=O)n2c1oc1ccccc12 the max response, negative = inhibition was 4.45%. Work on COc1ccc(CC(=O)NCCc2sc3nc(-c4ccc(OC)cc4)nn3c2C)cc1 yielded a max response, negative = inhibition of 5.32%. With Oc1c(Cl)cc(Cl)c(Cl)c1Cc1c(O)c(Cl)cc(Cl)c1Cl the Potency was 44.7 µM (active). In the case of O=C(Cn1cnc2c(OCc3ccccc3)ncnc21)NCCCn1ccnc1, the max response, negative = inhibition is reported as 6.56%. O=C(c1cccc(Cl)c1)N1CCN(CCc2ccncc2)CC1 showed a max response, negative = inhibition of 9.31%. C/C(Nc1ccc2oc(=O)ccc2c1)=C1/C(=O)CC2[C@@H]1C2(C)C (some centres not stated) gave a max response, negative = inhibition of -29.7%. With O=C(c1ccc2c(c1)C(=O)N(c1ccc(Cl)cc1)C2=O)N1CCN(c2ccccn2)CC1 the max response, negative = inhibition was -2.28%. With CC1OC(OCC2OC(Oc3c(-c4ccc(O)c(O)c4)oc4cc(O)cc(O)c4c3=O)C(O)C(O)C2O)[C@@H](O)C(O)C1O (some centres not stated) the max response, negative = inhibition was -0.0788%. Compound O=C(c1cc(-c2ccc(Cl)cc2)on1)N1CCN(c2ccccc2)CC1 has a max response, negative = inhibition of 0.117%. Cc1cn([C@H]2CC(F)[C@@H](CO)O2)c(=O)[nH]c1=O (some centres not stated) showed a max response, negative = inhibition of -2.1%. Cn1cccc1/C=C1\SC(=S)N(NC(=O)c2ccc(Cl)cc2)C1=O was tested, and the max response, negative = inhibition was -22.2%. Cc1ccccc1NC(=O)CSC(=O)c1ccccc1 was tested, and the Potency was 79.4 µM (active). CC[C@]1([C@H]2O[C@@H]([C@@H]3O[C@](O)(CO)[C@@H](C)C[C@H]3C)C[C@H]2C)CC[C@@H]([C@]2(C)CC[C@@]3(C[C@@H](O)[C@@H](C)[C@@H]([C@H](C)[C@H](OC)[C@H](C)C(=O)O)O3)O2)O1 showed a max response, negative = inhibition of 3.44%. Work on Cc1cc(C)cc(NS(=O)(=O)c2cc3c(cc2C)NC(=O)CO3)c1 yielded a max response, negative = inhibition of -6.49%. Cc1cccc(CSc2nc3ccncc3n2CC(=O)N(C)C2CCCCC2)c1 showed a max response, negative = inhibition of -0.866%. In the case of O=C(NC1CC(=O)N(c2ccc(F)cc2)C1)C1CCCCC1 (configuration not stated), the max response, negative = inhibition is reported as -2.82%. Compound Cc1ccc(C)c(N2CCN(C(c3ccccc3)c3nnc(-c4ccccc4)o3)CC2)c1 (configuration not stated) has a max response, negative = inhibition of 0%. With CCOC(=O)c1c(C)[nH]c(CCC(=O)NCCCN2CCN(c3cc(C)ccc3C)CC2)c1C the max response, negative = inhibition was 1.52%. Work on c1ccc(-c2cc3c(NCC4COc5ccccc5O4)ncnc3s2)cc1 (configuration not stated) yielded a max response, negative = inhibition of 3.5%. O=C1NC(c2ccc(-c3ccccc3[N+](=O)[O-])o2)C(C(=O)c2ccc(Cl)cc2)C(O)(C(F)(F)F)N1 (configuration not stated) gave a max response, negative = inhibition of -20.1%. For COc1cc(OC)c2c(c1Cl)OC1(C2=O)C(O)=CC(=O)CC1C (configuration not stated), the max response, negative = inhibition was 1.06%. In the case of CC(C)(C)NC(=O)NC(=O)COC(=O)C1c2ccccc2Oc2ccccc21, the max response, negative = inhibition is reported as -16.6%. In the case of COc1ccc(C2C(=O)N(C3CCCCC3)CC(=O)N2Cc2ccccc2Cl)cc1OC (configuration not stated), the max response, negative = inhibition is reported as 5.49%. CC(C)Oc1ccc(CC(=O)NNC(=S)Nc2ccc(Br)cc2)cc1 was tested, and the Potency was 70.8 µM (active). With Cc1cc(NC(=O)C2CCC(CNS(=O)(=O)c3ccc(Br)s3)CC2)ccc1Br (configuration not stated) the max response, negative = inhibition was -18%. In the case of CC(C)c1ccc(C2C(C#N)=C(N)Oc3c2oc(CO)cc3=O)cc1 (configuration not stated), the max response, negative = inhibition is reported as -3.81%. For O=C(NCc1ccccc1)c1cc(-c2cccc(Cl)c2)on1, the max response, negative = inhibition was -16.6%. COCCNC(=O)c1ccc2c(c1)N(Cc1cccc(Cl)c1)C(=O)c1ccccc1S2(=O)=O showed a max response, negative = inhibition of 5.24%. CCOC(=O)c1sc(NC(=O)CSc2nc(C)cc(C(F)(F)F)n2)c(C#N)c1C was tested, and the Potency was 28.2 µM (active). In the case of C[C@@H](NC(=O)OC(C)(C)C)c1nnc(S(=O)(=O)Cc2ccccc2)o1, the Potency is reported as 28.2 µM (active). For CCOc1ccc(NC(=O)c2c(NC(=O)Cc3ccccc3)sc3c2CCC(C)C3)cc1 (configuration not stated), the Potency was 79.4 µM (active). CCc1nnc(NC(=O)C2CC(=O)N(c3ccc4c(c3)OCCO4)C2)s1 (configuration not stated) was tested, and the Potency was 56.2 µM (active). With CCCCc1nn(-c2ccccc2C(F)(F)F)c(=O)n1Cc1ccc(-c2ccccc2S(=O)(=O)NC(=O)c2sccc2C)cc1 the Potency was 44.7 µM (active). For CCN(CC)CCNc1ncnc2c1cnn2-c1cc(Cl)ccc1C, the max response, negative = inhibition was 11.7%. For Cc1ccc(-c2nn3c(=O)cc(CN4CCN(S(=O)(=O)c5ccc(Cl)cc5)CC4)nc3s2)cc1, the max response, negative = inhibition was 6.31%. Work on Cc1ccc(-n2cnc3cc(C(=O)NCCC4=CCCCC4)ccc32)cc1Cl yielded a max response, negative = inhibition of -3.42%. Cc1nnc(Sc2nc3c(c(=O)[nH]c(=O)n3C)n2Cc2ccccc2)s1 gave a max response, negative = inhibition of -19.6%. With COCCn1c(=O)c(-c2ccccc2)nc2cnc(N3CCOCC3)nc21 the max response, negative = inhibition was 8.94%. With Cc1cccc(NC(=O)C2CCCN2S(=O)(=O)c2cccc3nsnc23)c1C (configuration not stated) the max response, negative = inhibition was -10.9%. CCOC(=O)c1ccc(NC(=O)C2CC(=O)N(c3ccc4c(c3)OCCO4)C2)cc1 (configuration not stated) showed a max response, negative = inhibition of -6.01%. With COc1ccc(-n2ccnc(NCCc3ccc(Cl)cc3)c2=O)cc1OC the max response, negative = inhibition was 6.6%. Cc1c(Br)cc(C(=O)N2CCCCCC2)c(C)c1C was tested, and the max response, negative = inhibition was -2.34%. Work on CCOC(=O)c1ccc(N2C(=O)c3n[nH]c(-c4ccco4)c3C2c2ccc(O)cc2)cc1 (configuration not stated) yielded a max response, negative = inhibition of -8.24%. COc1ccc(S(=O)(=O)NCc2cccn2Cc2cccc(C)c2)cc1 showed a max response, negative = inhibition of -9.31%.
% is set by controls: 0 for no effect and ±100 for the full control effect; potency is the fitted concentration of half-maximal effect.
